{"source": "PubChem BioAssay AID2685", "about": "(National Center for Advancing Translational Sciences (NCATS), 2010)", "note": "The campaign covered roughly 320,000 compounds. About 2,100 (0.66%) were called active. Another 53% or so got no clear call; they are omitted. The call rests on the fitted dose curve; in most records, active means well fitted inhibition curve with a large enough effect in the signal ratio, with a control signal flat (not every such curve was filed as active); inconclusive means small, poorly fitted or top-dose-only effect, or effect the other way, or a change in a side signal; inactive means flat fitted curve, though single readings scatter; the % refers to the signal ratio. Shown is part of a subset that was picked to be rich in actives. Potency means the concentration at half of the fitted maximal effect."}
{"assay": "qHTS Assay for Lipid Storage Modulators in Drosophila S3 Cells;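 on cell number change: cells counted by Cell Tracker Red CMTPX staining in the red channel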; on lipid storage change, negative = inhibition: on the % scale 0 is the no-effect control and ±100 the full control effect", "conditions": "BODIPY lipid droplet fluorescence, 18-24 h, cells fed with added oleic acid; cell number change: measured here: cell count max response; series mostly up to 46.1 µM; lipid storage change, negative = inhibition: at the top concentration", "outline": "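Laser-scanning cytometry quantifies lipid droplet accumulation (500–530 nm total intensity; droplet/cell object ratio) in oleic acid-fed (400 uM added) Drosophila S3 cells treated with a concentration series. 20 uM Triacsin C defined 100% inhibition.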", "units": {"cell number change": "%"}}
{"smiles": "CC(=O)Nc1ccc(OCC(O)Cn2c3ccccc3c3ccccc32)c(C)c1", "note": "(centres undefined)", "lipid storage change, negative = inhibition": "-3.13% (inactive)", "cell number change": -16.4}
{"smiles": "CC(SCc1ccccc1)C(=O)Nc1ccccc1-c1ccccc1", "note": "(centres undefined)", "lipid storage change, negative = inhibition": "-6.56% (inactive)", "cell number change": 8.62}
{"smiles": "CC(C)OCCCNC(=O)CCC(=O)NNc1nc2ccccc2c2nc(-c3ccccc3)nn12", "Potency": "11.6 µM (active)", "cell number change": -5.84}
{"smiles": "CCOC(=O)c1c(NC(=S)N2CCOCC2)sc2c1CCN(C(=O)OCC)C2", "lipid storage change, negative = inhibition": "-15.8% (inactive)", "cell number change": -10.4}
{"smiles": "Cc1ccc(C)c(NC(=O)c2ccc[n+](Cc3ccc([N+](=O)[O-])cc3)c2)c1", "lipid storage change, negative = inhibition": "-3.16% (inactive)", "cell number change": 11.2}
{"smiles": "O=C(Nc1nnc(C2=COCCO2)o1)c1ccc(S(=O)(=O)N2CCOCC2)cc1", "lipid storage change, negative = inhibition": "4.23% (inactive)", "cell number change": 17.2}
{"smiles": "CC(C)NC(=O)C(Cc1ccccc1)N1C(=O)c2ccccc2C1=O", "note": "(centres undefined)", "lipid storage change, negative = inhibition": "0.505% (inactive)", "cell number change": -13.7}
{"smiles": "CC(=O)Nc1ccc(S(=O)(=O)N2CCN(CC3CC4C=CC3C4)CC2)cc1", "note": "(centres undefined)", "lipid storage change, negative = inhibition": "4.11% (inactive)", "cell number change": 5.59}
{"smiles": "O=C(Nc1ccccc1C(=O)NC1CC1)c1ccccc1", "lipid storage change, negative = inhibition": "3.91% (inactive)", "cell number change": 10.8}
{"smiles": "O=C(C#Cc1ccccc1)Nc1cccc(F)c1", "Potency": "1.16 µM (active)", "cell number change": -19.6}
{"smiles": "COc1ccc(C(C)NC(=O)C2C(=O)NC3(C)CC2c2ccccc2O3)cc1", "note": "(centres undefined)", "lipid storage change, negative = inhibition": "9.39% (inactive)", "cell number change": -6.03}
{"smiles": "O=[N+]([O-])c1cc([N+](=O)[O-])c(N2CCCCCC2)cc1NCCO", "lipid storage change, negative = inhibition": "-14% (inactive)", "cell number change": -19.4}
{"smiles": "CCOC(=O)C1=C(C)NC(=O)NC1c1ccc(OC(=O)c2ccco2)cc1", "note": "(centres undefined)", "lipid storage change, negative = inhibition": "3.41% (inactive)", "cell number change": -14}
{"smiles": "Cc1nn(-c2ccccc2)c2[nH]c(=O)c(CNCCN3CCOCC3)cc12", "Potency": "23.1 µM (active)", "cell number change": -6.25}
{"smiles": "Cc1cc(C)c(C)c(S(=O)(=O)N[C@@H](C)C(=O)OCC(N)=O)c1C", "lipid storage change, negative = inhibition": "-8.61% (inactive)", "cell number change": -24.5}
{"smiles": "N#CCN1CCC/C1=C\\[N+](=O)[O-]", "lipid storage change, negative = inhibition": "4.55% (inactive)", "cell number change": 11.9}
{"smiles": "CCS(=O)(=O)Nc1cccc(-c2ccc3nnc(-c4cccnc4)n3n2)c1", "Potency": "5.8 µM (active)", "cell number change": -27}
{"smiles": "CCCC(C(=O)NCCC(C)C)N(Cc1ccc(F)cc1)C(=O)c1snc(C(N)=O)c1N", "note": "(centres undefined)", "outcome": "inactive", "cell number change": -7.77}
{"smiles": "O=C(CSc1nnc(NC(=O)c2ccccc2)s1)NC1CCCC1", "outcome": "inactive", "cell number change": -5.42}
{"smiles": "O=C(O)CCCCCN1C(=O)/C(=C\\c2ccncc2)SC1=S", "Potency": "3.26 µM (active)", "cell number change": -19.2}
{"smiles": "O=C(NN1CCOCC1)c1cccc(Cl)c1", "lipid storage change, negative = inhibition": "-1.82% (inactive)", "cell number change": 14.2}
{"smiles": "O=C(c1ccc(-n2cncn2)c([N+](=O)[O-])c1)N1CCN(c2cccc(Cl)c2)CC1", "lipid storage change, negative = inhibition": "-19.8% (inactive)", "cell number change": 25.4}
{"smiles": "COC(=O)CN(c1cccc(F)c1)S(C)(=O)=O", "outcome": "inactive"}
{"smiles": "Cc1ccc(S(=O)(=O)N(CC(=O)O)Cc2ccco2)cc1", "lipid storage change, negative = inhibition": "-18.7% (inactive)", "cell number change": 0.734}
{"smiles": "COc1ccc(CCNC(=O)CN(Cc2ccc(Cl)cc2)S(C)(=O)=O)cc1OC", "outcome": "inactive", "cell number change": 5.74}
{"smiles": "O=C(Cn1nnc2ccccc21)C1CC1", "lipid storage change, negative = inhibition": "9.19% (inactive)", "cell number change": 7.3}
{"smiles": "CC(C)NC(=O)CN(C)S(=O)(=O)c1ccc(F)cc1", "lipid storage change, negative = inhibition": "-5.26% (inactive)", "cell number change": 0.117}
{"smiles": "C=CCNC(=O)/C(=C\\c1ccc([N+](=O)[O-])cc1)NC(C)=O", "lipid storage change, negative = inhibition": "-2.27% (inactive)"}
{"smiles": "COc1ccccc1NC(=S)NCc1ccc(Cl)cc1", "lipid storage change, negative = inhibition": "12.7% (inactive)", "cell number change": 8.81}
{"smiles": "O=C(CN1CCCCCC1)N1c2ccccc2C=Cc2ccccc21", "Potency": "23.1 µM (active)", "cell number change": -1.69}
{"smiles": "CSc1cc(C)n(-c2ccccc2C)c(=S)c1C(C)=O", "Potency": "29.1 µM (active)", "cell number change": 16.2}
{"smiles": "CCOc1c2c(nc3ccc(Cl)cc13)CCC2", "lipid storage change, negative = inhibition": "6.62% (inactive)", "cell number change": 8.32}
{"smiles": "O=C(O)c1cc(-c2ccccc2Cl)n(-c2ccccc2)n1", "outcome": "inactive", "cell number change": 19.7}
{"smiles": "O=C(CCC(=O)N(CC(=O)NC1CCCCC1)Cc1cccs1)Nc1nccs1", "lipid storage change, negative = inhibition": "13.5% (inactive)", "cell number change": -2.3}
{"smiles": "COc1ccccc1N=C1NC(=O)/C(=C/c2ccc(N(C)C)cc2)S1", "Potency": "10.3 µM (active)", "cell number change": -21.8}
{"smiles": "CCCCn1c(N)c(N(CC)C(=O)c2ccccc2F)c(=O)[nH]c1=O", "Potency": "8.2 µM (active)", "cell number change": 6.41}
{"smiles": "CCc1ccc(C(=O)COC(=O)CNC(=O)COc2ccccc2)cc1", "outcome": "inactive", "cell number change": -0.597}
{"smiles": "CCN(CC)c1nc(N)nc(NS(=O)(=O)c2ccc(Cl)cc2)n1", "lipid storage change, negative = inhibition": "8.21% (inactive)", "cell number change": 7.29}
{"smiles": "O=[N+]([O-])c1ccc(/C=N/N=C/c2ccc([N+](=O)[O-])o2)o1", "lipid storage change, negative = inhibition": "13.8% (inactive)", "cell number change": 21.7}
{"smiles": "CCCCOc1ccc(-c2nnc(-c3cc[n+](C)cc3)o2)cc1", "lipid storage change, negative = inhibition": "23.6% (inactive)", "cell number change": 0.955}
{"smiles": "COc1cccc(NC(=S)NCc2cccnc2)c1", "lipid storage change, negative = inhibition": "-1.84% (inactive)"}
{"smiles": "COc1ccc(NC(=O)C2CC(c3c(F)cccc3Cl)=NO2)cc1OC", "note": "(centres undefined)", "outcome": "inactive", "cell number change": -11.7}
{"smiles": "CCOC(=O)c1ccc(NC(=O)Cn2nnc(-c3ccc(F)cc3)n2)cc1", "lipid storage change, negative = inhibition": "-18.5% (inactive)", "cell number change": -3.44}
{"smiles": "COc1ccc(C(=O)CSc2ccc3nnc(-c4cccnc4)n3n2)cc1", "lipid storage change, negative = inhibition": "-5.62% (inactive)", "cell number change": -3.07}
{"smiles": "CC(=O)Nc1cccc(NC(=O)c2ccccc2OCc2ccccc2)c1", "Potency": "0.103 µM (active)", "cell number change": 4.05}
{"smiles": "COc1ccc(C2CC(=O)c3sc(NC(C)=O)nc3C2)cc1", "note": "(centres undefined)", "lipid storage change, negative = inhibition": "-1.03% (inactive)", "cell number change": 20.9}
{"smiles": "NC(=O)Cn1cc(/C=N\\NS(=O)(=O)c2cccc([N+](=O)[O-])c2)c2ccccc21", "lipid storage change, negative = inhibition": "2.72% (inactive)", "cell number change": 1.79}
{"smiles": "CN1C(=O)/C(=C/c2cc(C(C)(C)C)c(O)c(C(C)(C)C)c2)NC1=S", "lipid storage change, negative = inhibition": "9.04% (inactive)"}
{"smiles": "O=C(Cc1ccccc1)Nc1nc2ccccc2s1", "lipid storage change, negative = inhibition": "-4.4% (inactive)", "cell number change": -15.5}
{"smiles": "CSc1cccc(NC(=O)C2CC(=O)N(Cc3ccccc3)C2)c1", "note": "(centres undefined)", "lipid storage change, negative = inhibition": "6.25% (inactive)", "cell number change": 8.1}
{"smiles": "CN(C)S(=O)(=O)c1ccc(N2CCCC2)c(C(=O)Nc2ccc(C(N)=O)cc2)c1", "lipid storage change, negative = inhibition": "16.1% (inactive)"}
{"smiles": "O=C(O)c1ccc(-n2nnnc2Oc2cccc3cccnc23)cc1", "Potency": "23.1 µM (active)", "cell number change": -14.4}
{"smiles": "Fc1ccc(CNn2cnnc2SCc2ccc(F)cc2)cc1", "lipid storage change, negative = inhibition": "5.62% (inactive)", "cell number change": 9.34}
{"smiles": "Cc1ccc(NS(=O)(=O)c2ccc(NC(=O)C3CCCO3)cc2)cc1", "note": "(centres undefined)", "lipid storage change, negative = inhibition": "-28% (inactive)", "cell number change": -28.7}
{"smiles": "CCCCC1CCC(c2nc(-c3cccnc3)no2)CC1", "note": "(centres undefined)", "lipid storage change, negative = inhibition": "16.5% (inactive)", "cell number change": -3.76}
{"smiles": "COc1ccc(NC(=O)N2CCN(c3nc4ccccc4n3C(C)C)CC2)cc1", "Potency": "14.6 µM (active)", "cell number change": -28.6}
{"smiles": "Cc1cccc(/C=C/c2nc3ccccc3c(=O)[nH]2)c1", "outcome": "inactive", "cell number change": -2.24}
{"smiles": "COc1ccc2cc3cc(C(=O)NCCN4CCN(c5ccccc5F)CC4)oc3nc2c1", "lipid storage change, negative = inhibition": "-20.3% (inactive)", "cell number change": -11.8}
{"smiles": "O=C(Nc1nnc(SCC(=O)N2CCOCC2)s1)c1ccccc1", "lipid storage change, negative = inhibition": "-24.1% (inactive)"}
{"smiles": "C1=CC2CC1CC2CN1CCN(Cc2ccccc2)CC1", "note": "(centres undefined)", "outcome": "inactive"}
{"smiles": "CCn1c(SCc2cc(=O)n3ccsc3n2)nc2ccccc21", "outcome": "inactive", "cell number change": 0.881}
{"smiles": "Cc1ccc(S(=O)(=O)c2c(C)cc(C)[nH]c2=O)c(C)c1", "lipid storage change, negative = inhibition": "-7.93% (inactive)", "cell number change": 17.9}
{"smiles": "COC(=O)c1cc2c(=O)c3ccccc3oc2nc1C", "lipid storage change, negative = inhibition": "-1.05% (inactive)", "cell number change": 21.3}
